Inconclusive results are not listed. Active and inactive are the calls of the source. Calls come from the whole dose curve; as a rule, active = well fitted cell-killing curve with a large enough effect; inconclusive = small, poorly fitted or top-dose-only effect, or effect the other way; inactive = no such curve, though single readings can be large or run the other way.
Potency is the fitted concentration of half-maximal effect.

This assay is described as follows: Quantitative High-Throughput drug screen in 47 multiple myeloma cell lines against the NCATS MIPE library collection: Karpas25_ECACC cell viability assay (AID 1918968; note: nearly all actives have a fitted effect of over 35% in size). The conditions noted are these: Karpas25 myeloma viability, CellTiter-Glo ATP, 48 h; series mostly up to 45.8 µM. From the text: PI: Beverly A. Mock Ph.D.
Laboratory of Cancer Biology and Genetics,
Center for Cancer Research, National Cancer Institute,
National Institute of Health, Bethesda, Maryland
Drug resistance and disease progression are common in multiple myeloma (MM) patients, underscoring the need for new therapeutic combinations. […] We hypothesized that effective combinations would reduce MYC expression and enhance p16 activity. […] These preclinical data identify potentially useful drug combinations for evaluation in drug-resistant MM and reveal potential mechanisms of combined drug sensitivity.
Described herein is the primary MIPE qHTS used to cherrypick compounds. Validated compounds were then further tested for potential synergistic activiy.
[1] Peat TJ, Gaikwad SM, Dubois W, Gyabaah-Kessie N, Zhang S, Gorjifard S, Phyo Z, Andres M, Hughitt VK, Simpson RM, Miller MA, Girvin AT, Taylor A, Williams D, D'Antonio N, Zhang Y, Rajagopalan A, Flietner E, Wilson K, Zhang X, Shinn P, Klumpp-Thomas C, McKnight C, Itkin Z, Chen L, Kazandijian D, Zhang J, Michalowski AM, Simmons JK, Keats J, Thomas CJ, Mock BA. Drug combinations identified by high-throughput screening promote cell cycle transition and upregulate Smad pathways in myeloma. Cancer Lett. 2023 Aug 1;568:216284. doi: 10.1016/j.canlet.2023.216284. Epub 2023 Jun 24. PMID: 37356470; PMCID: PMC10408729.
SEQUENCE No. (e.g., 1, 2, 3, etc.); […] (e.g., Cells, Incubation, Reagent, etc.); VALUE and DESCRIPTION.
1; Cells; 5 uL; white, solid bottom 1536-well Greiner assay plate.
2; Compounds; 23 nL; Kalypsis pin tool (Wako USA) equipped with a 1536-well pin head to transfer to the assay plates.
3; Incubation; 48 hours; 37C incubation.
4; Reagent;5uL; CellTiter Glo (Promega).
5; Detector; 425V; Luminescence; Viewlux PerkinElmer.
NOTES (numbers refer to Sequence numbers above)
1. The cell-based screening methods employed in this study were like those previously published. Briefly, the corresponding myeloma cell lines were screened in 1,536-well plates with 500 cells, 5-uL per well for inhibition of cell viability (assessed by measuring ATP levels with CellTiterGlo).
2. NCATS MIPE 4.0 library of approved and investigational drugs were added using the Kalypsis pin tool. Wells treated with DMSO only for 100% viability and media only wells for 0% viability were used as controls.
3. The assay plates were covered and incubated for 48 hours in a 37C, 5% CO2 incubator with controlled humidity.
4. After 48 hours, CellTilter-GloTM luminescent substrate mix (Promega) reagent was added to the assay plate and plates we incubated for 5 min at room temperature.
5. Signal was measured as median relative luminescence units on a ViewLux (PerkinElmer) multiplate reader.
[1] Heske CM, Davis MI, Baumgart JT, Wilson K, Gormally MV, Chen L, Zhang X, Ceribelli M, Duveau DY, Guha R, Ferrer M, Arnaldez FI, Ji J, Tran HL, Zhang Y, Mendoza A, Helman LJ, Thomas CJ. Matrix Screen Identifies Synergistic Combination of PARP Inhibitors and Nicotinamide Phosphoribosyltransferase (NAMPT) Inhibitors in Ewing Sarcoma. Clin Cancer Res. 2017 Dec 1;23(23):7301-7311. doi: 10.1158/1078-0432.CCR-17-1121. Epub 2017 Sep 12. PMID: 28899971; PMCID: PMC6636827.
As for `Cc1cc(NC(=O)Nc2ccc(N(C)C)cc2)c2cc(F)cc(F)c2n1`, the Potency is 3.72 µM (active).

Consider `CC(C)(O)CC(=O)NCCn1ccc2ncnc(Nc3ccc(Oc4cccc(C(F)(F)F)c4)c(Cl)c3)c21`, for which the Potency is 23.5 µM (active).

For `C[C@@H]1O[C@@H](O[C@H]2CC[C@@]3(C)[C@H](CC[C@@H]4[C@H]3C[C@@H](O)[C@]3(C)[C@@H](C5=CC(=O)OC5)CC[C@]43O)C2)C[C@H](O)[C@@H]1O[C@H]1C[C@H](O)[C@H](O[C@H]2C[C@H](O)[C@@H](O)[C@@H](C)O2)[C@H](C)O1` (stereo in doubt), the Potency is 0.241 µM (active).

`NC(N)=Nc1nc(CSCCC(N)=NS(N)(=O)=O)cs1`: the Potency is 11.8 µM (active).

Consider `Cc1ccc(C2=Nc3ccc(Cl)cc3OC2)cc1`, for which the Potency is 3.72 µM (active).

Consider `COc1ccc(-c2cc(=O)c3c(O)cc(O[C@@H]4O[C@H](CO[C@@H]5O[C@@H](C)[C@H](O)[C@@H](O)[C@@H]5O)[C@@H](O)[C@H](O)[C@@H]4O)cc3o2)cc1O`, for which the Potency is 11.8 µM (active).

As for `CC(C)Oc1cc(Nc2nc(N[C@@H](C)c3ccc(F)cn3)ncc2Cl)[nH]n1`, the Potency is 10.5 µM (active).

`CC(=O)N1CCN(c2ccc(OCc3nn(C)c(C)c3-c3cccc4c(CCCOc5cc(C)c(Cl)c(C)c5)c(C(=O)O)n(Cc5cccnc5)c34)cc2)CC1`: the Potency is 3.32 µM (active).

Take `O=C(O)CCNc1cc(N2CCc3ccccc3CC2)nc(-c2ccccn2)n1`: the Potency is 16.6 µM (active).

For the compound `CCOC(=O)[C@H](CCc1ccccc1)N[C@@H](C)C(=O)N1CCCC1C(=O)O` (stereo not given in full), the Potency result was “inactive”.

On to `CC1C(=O)OC2C(O)C34C5CC(C(C)(C)C)C36C(OC(=O)C6O)OC4(C(=O)O5)C12O` (stereo not given), for which the Potency entry is “inactive”.

Take `CC(C)(F)C[C@H](N[C@@H](c1ccc(-c2ccc(S(C)(=O)=O)cc2)cc1)C(F)(F)F)C(=O)NC1(C#N)CC1`: the Potency entry was “inactive”.

For `CC(C)C[C@@H](C(=O)N[C@H](C(=O)OC1CCCC1)c1ccccc1)[C@H](O)C(=O)NO`, the Potency was 20.9 µM (active).

Consider `Cc1cccc(-c2[nH]c(C(C)(C)C)nc2-c2ccc3c(c2)OCO3)n1`, for which the Potency was 0.526 µM (active).

Regarding `COc1cc2c(cc1Cc1cccc(Cl)c1F)c(=O)c(C(=O)O)cn2[C@H](CO)C(C)C`, the Potency was 14.8 µM (active).

As for `CC(C)(C)c1nc(-c2cccc(NS(=O)(=O)c3c(F)cccc3F)c2F)c(-c2ccnc(N)n2)s1`, the Potency was 5.26 µM (active).

For `CC1CNc2c(cccc2S(=O)(=O)N[C@@H](CCCN=C(N)N)C(=O)N2CC[C@@H](C)C[C@@H]2C(=O)O)C1` (stereo not given in full), the Potency entry was “inactive”.

In the case of `Cc1cnc(Nc2cccc(CN3CCOCC3)c2)nc1Nc1cccc(S(=O)(=O)NC(C)(C)C)c1`, the Potency is 3.72 µM (active).

For `Cc1nc(NC(=O)N2CCC[C@@H]2C(N)=O)sc1-c1csc(C(C)(C)C)n1`, the Potency was 5.9 µM (active).

As for `NS(=O)(=O)c1ccc(Nc2nc(OCC3CCCCC3)c3[nH]cnc3n2)cc1`, the Potency was 13.2 µM (active).

As to `Clc1ccc(COC(Cn2ccnc2)c2ccc(Cl)cc2Cl)c(Cl)c1` (stereo not given), the Potency was 18.7 µM (active).

Consider `CN1C(=O)C(Cc2c[nH]c3ccccc23)NC1=S` (stereo not given), for which the Potency was 13.2 µM (active).

`CC[C@H](C)n1cc(C)c2c(C(=O)NCc3c(C)cc(C)[nH]c3=O)cc(-c3ccc(N4CCNCC4)nc3)cc21`: the Potency was 23.5 µM (active).

Turning to `CCOC(=O)c1c(CSc2ccccc2)n(C)c2cc(Br)c(O)c(CN(C)C)c12`, the Potency is 16.6 µM (active).

For the compound `CN[C@H]1[C@@H](O[C@@H]2[C@H](O[C@@H]3[C@@H](O)[C@@H](O)[C@@H](N=C(N)N)[C@@H](O)[C@@H]3N=C(N)N)O[C@H](C)[C@@]2(O)C=O)O[C@@H](CO)[C@@H](O)[C@H]1O`, the Potency entry is “inactive”.

For `COc1ccc(-c2oc3c(CC=C(C)C)c(O)cc(O)c3c(=O)c2O)cc1`, the Potency is 14.8 µM (active).

For the compound `O=C(Nc1ccccc1)Nc1ccc(-c2ccc(C(=O)[C@H]3CCC[C@H]3C(=O)O)cc2)cc1`, the Potency entry was “inactive”.

With `O=C1NC(=O)C(c2cnc3ccccn23)=C1c1cn2c3c(cccc13)CN(C(=O)N1CCOCC1)CC2`, the Potency was 0.001 µM (active).

Turning to `CCN1C[C@H](C)n2c(c(O)c3c(=O)n(Cc4ccc(F)c(Cl)c4)nc(C(=O)NC)c32)C1=O`, the Potency result was “inactive”.

For `Cc1cc(C(C)Nc2ccccc2)c2nc(N3CCOCC3)cc(=O)n2c1` (stereo not given), the Potency was 4.18 µM (active).

Turning to `O=C1Nc2ccc(I)cc2C1=Cc1cc(Br)c(O)c(Br)c1`, the Potency was 14.8 µM (active).

For the compound `CNC1CCC(N(Cc2cccc(-c3ccncc3)c2)C(=O)c2sc3ccccc3c2Cl)CC1` (stereo not given), the Potency is 9.35 µM (active).

Regarding `O=C1C(CCC(O)c2ccc(F)cc2)C(c2ccc(O)cc2)N1c1ccc(F)cc1` (stereo not given), the Potency entry was “inactive”.

For `O=S(=O)(NCCNCC=Cc1ccc(Br)cc1)c1cccc2cnccc12`, the Potency is 9.35 µM (active).

Take `CCCCC[C@H](O)C=C[C@H]1[C@H](O)CC(=O)[C@H]1CC=CCCCC(=O)O`: the Potency was 20.9 µM (active).

Consider `CN(C)c1ccccc1CN1CCCN(Cc2ccccc2N(C)C)C1c1ccncc1`, for which the Potency is 16.6 µM (active).

As to `N#CC(c1ccc(Cl)cc1)c1c(Cl)cc(-n2ncc(=O)[nH]c2=O)cc1Cl` (stereo not given), the Potency was 8.33 µM (active).

Consider `CN(C)CCN(Cc1ccc(Cl)cc1)c1ccccn1`, for which the Potency is 11.8 µM (active).

With `CN(C)CCOc1ccc(C(=C(CCCl)c2ccccc2)c2ccccc2)cc1`, the Potency result was “inactive”.

Consider `O=C1C(c2c(O)[nH]c3ccccc23)=Nc2ccccc21`, for which the Potency is 6.62 µM (active).

(Values after PubChem BioAssay (NCATS).)
